# Bioassay records (PubChem)
# TDP1 cell CPT – DT40-hTDP1 cell growth loss with CPT. chicken DT40 Tdp1-/-;hTDP1 cells + 20 nM CPT, ATP luminescence, 48 h. Potency, µM (doses to about 46.2 µM), inactives show at the top dose activity change, negative = growth inhibition, actives largely listed as inhibitors. actives 12% (n = 420,000); also: potency is read from the fitted curve at half-maximal effect; nearly all actives have a fitted effect of over 55% in size
#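 Cell growth measured by CellTiter-Glo luminescence after a minimum 48 h, 37 C compound exposure with 20 nM CPT in Tdp1-knockout DT40 cells stably expressing hTDP1, seeded 400/well; qHTS titration format.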
# HT1080NT lethal – kills 2HG-producing HT-1080-NT fibrosarcoma cells; HT-1080-NT fibrosarcoma viability, CellTiter-Glo ATP luminescence, 48 h; Potency, µM (series often up to 46.1 µM), inactives show at the highest dose activity, negative = less viability, hits mostly cytotoxic; actives 1.6% (n = 360,000);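 also: NT is the 2HG producing partner of a matched IDH1 knockdown line; potency is read from the fitted curve at half-maximal effect; 0% = DMSO-treated cells and -100% = media-only wells without cells; nearly all actives have a fitted effect of over 55% in size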
#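 Compounds were tested in concentration-response format on HT-1080-NT cells for 48 hours at 37 degrees C. Cell viability came from CellTiter-Glo luminescence; curves were classified by r2, response magnitude and activity.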
# HT1080 IDH1KD tx – toxicity to HT-1080 IDH1 knockdown cells (counter line); HT-1080 IDH1 knockdown viability, ATP luminescence, 48 h; Potency, µM (highest dose often 46.1 µM), without a hit: top-dose activity, negative = toxicity, usual class: cytotoxic; actives 2% (n = 360,000);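 also: potency is read from the fitted curve at half-maximal effect; 0% = DMSO wells and -100% = cell-free medium wells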
#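 Luminescent ATP read-out (CellTiter-Glo, 10 min at room temperature) after 48 h compound exposure at 37 °C gave viability of IDH1-knockdown HT-1080 cells. Activity was normalised to DMSO and cell-free wells, then fitted as concentration-response curves.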
# TDP1 cell noCPT – qHTS for Inhibitors of human tyrosyl-DNA phosphodiesterase 1 (TDP1): qHTS in cells in absence of CPT; DT40 Tdp1-/- hTDP1 cells, no CPT, ATP luminescence, 48 h; Potency, µM (top dose mostly 46.2 µM), without a hit: top-dose activity change, negative = growth inhibition, usual class: inhibitors; actives 15% (n = 420,000); AID 686978, 2013; also: potency is read from the fitted curve at half-maximal effect; nearly all actives have a fitted effect of over 55% in size
#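 A cellular qHTS used chicken DT40 cells lacking endogenous Tdp1 but carrying stably transfected human TDP1. Compounds were applied without camptothecin, and cell growth kinetics were judged by ATP-dependent luminescence after ≥48 hr.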
# IL-1B inflam inh – inflammasome signaling inhibition, IL-1 beta readout; THP-1 LPS/ATP IL-1B secretion, AlphaLISA, 16 h; hits give low values; activity change, % at 57.5 µM; actives 4.7% (n = 360,000); in the data active = activity change below about -50%; inconclusive = mostly about -30% to -49%
#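 THP-1 cells pretreated 1 hr with compounds (up to 57.5 uM final), then stimulated with LPS (250 ng/mL final) plus ATP (1.25 mM final); secreted IL-1B measured by AlphaLISA after 16 hr, decreased signal indicating inhibition.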
# Numbers without * were called inactive; i = inactive; ? = inconclusive; / = not tested or not shown; ! = not confirmed by another sample; [ ] = another dose, or the depositor's remark. In the library only some 19% were active in any assay of this set; here they are far more common. Unless noted, calls follow the shape of the dose curve; as a rule, active = well fitted curve in the direction sought with a large enough effect; inconclusive = small, poorly fitted or top-dose-only effect, or another doubt; inactive = no such curve, though single readings can be large; an effect the other way counts as inactive or inconclusive. Unless noted, % is scaled to controls: 0 for no effect and ±100 for the full control effect.
SMILES,TDP1 cell CPT,HT1080NT lethal,HT1080 IDH1KD tx,TDP1 cell noCPT,IL-1B inflam inh
Cc1noc(C)c1CN(C(=S)NC1CC2CCC1C2)c1ccccc1 (stereo unspecified),?,-3%,-21%,23µM*,?
CCOc1ccc(NCc2cccn2-c2nnc(N3CCC(C(=O)NCCCN4CCCCC4C)CC3)s2)cc1 (stereo unspecified),?,-13%,-10%,?,?
O=S(=O)(Cc1ccccc1)C(CCCc1ccccc1)S(=O)(=O)Cc1ccccc1,23µM*,9%,-1%,21µM*,-5
CN(c1ccccc1)S(=O)(=O)c1cccc(C(=O)Nc2ccc(N3CCOCC3)cc2)c1,?,-11%,-6%,18µM*,?
COC(=O)C1=C(C)N(Cc2ccccc2)C(=NCCc2cccnc2)N[C@H]1c1ccc(Br)cc1,3.7µM*,?,?,4.6µM*,-4
O=c1cc(-c2ccccc2O)oc2c(O)c(O)ccc12,24µM*,/,/,30µM*,/
Cc1oc(-c2ccccc2Cl)nc1Cn1c(SCc2cccc(F)c2)nc2cccnc21,23µM*,/,/,26µM*,/
Cc1ccc(NS(=O)(=O)c2c(C)nc3sc(C)c(C)n3c2=O)cc1F,12µM*,/,/,15µM*,/
COc1ccc(CNC(=O)C2Cc3c(-c4ccccc4)ccnc3O2)cc1OC (stereo unspecified),?,-19%,-3%,?,-12
COC(=O)c1cc2sc(Cl)cc2n1CC(=O)NCCC(C)C,21%,0%,6%,-13%,-3
CCN(CC)C(=O)c1cccc(-c2ccc(OC)cc2)c1,-28%,2%,-3%,22%,-5
COc1ccc2nc(C)cc(Sc3nc4ccccc4s3)c2c1,9.2µM*,10µM*,23µM*,9.2µM*,-99*
CC(C)c1nnc(NC(=O)CS(=O)(=O)c2ccccc2)s1,?,21%,-2%,-7%,19
O=C(N1CCOCC1)N1CCN(c2nc(-c3ccc(F)cc3)cs2)CC1,?,-25%,-27%,16µM*,-15
NCCCC[C@@H](C(=O)NCCCCCCCCCCC(=O)N1CCNCC1)n1cc(CCCC(=O)O)nn1,-4%,19%,12%,2%,26
COc1ccc(CCNC(=O)Cn2c(=O)n(-c3ccc(C)c(F)c3)c(=O)c3sccc32)cc1OC,9.2µM*,11%,8%,15µM*,4
Cc1nc2ccc(NC(=O)c3ccc(Br)o3)cc2s1,-16%,-7%,1%,?,-57*
CNc1ccccc1,5%,3%,6%,10%,8
O=C(OCC(=O)N1CCCc2ccccc21)c1cnc(Cl)c(Cl)c1,-9%,-3%,-6%,7%,-85*
O=C(N/N=C1\C/C(=N\NC(=O)c2ccncc2)c2ccccc21)c1ccncc1,?,0%,-6%,?,28
CC(=O)Nc1sc2c(c1CN1CCN(c3ccc(F)cc3)CC1)CCCC2,?,-21%,-28%,15µM*,-10
CC1CCN(c2nc(-c3ccncc3)nc3ccccc23)CC1,?,?,?,?,-24
c1ccc(CCNCc2ccco2)nc1,0%,8%,2%,-2%,3
COCCCN1C(=O)c2oc3ccccc3c(=O)c2C12C(=O)N(C)c1ccccc12 (stereo unspecified),3%,/,/,-9%,/
CC(C)(C)C(=O)Nc1ccc(Sc2ccc([N+](=O)[O-])cc2)cc1,8.2µM*,-14%,-14%,7.3µM*,-9
SMILES,TDP1 cell CPT,HT1080NT lethal,HT1080 IDH1KD tx,TDP1 cell noCPT,IL-1B inflam inh
O=[N+]([O-])c1cccc(/C=C/c2ccncc2)c1,-21%,0%,-11%,-24%,?
CCOc1ccc(N2C(=O)CC(Sc3ncccn3)C2=O)cc1 (stereo unspecified),18µM*,15%,22%,?,8
COc1ccccc1N1CCN(C(=O)C(C)CS(=O)(=O)c2ccc3c(c2)NC(=O)CS3)CC1 (stereo unspecified),?,-11%,-14%,?,4
O=C(O)c1ccc(/C=C/c2nc3ccccc3c(=O)[nH]2)cc1,-7%,-3%,-1%,-1%,52
CCC(=O)Nc1nnc(SCC(=O)Nc2ccc3c(c2)OCCO3)s1,15µM*,-16%,?,?,i
CC1=C(C(=O)Nc2ccccc2F)C(c2ccsc2)C2=C(CC(c3ccccc3)CC2=O)N1 (stereo unspecified),26µM*,-17%,-19%,26µM*,-18
COc1ccc(NC2c3ccccc3C(=O)N2c2ccccn2)cc1Cl (stereo unspecified),-19%,-1%,3%,?,?
CC(C)N(C)C1CCN(S(=O)(=O)c2ccc3[nH]c(=O)ccc3c2)CC1,-12%,/,/,18%,/
Cc1cc(NC(=O)CN2C(=O)c3cccnc3Sc3ccccc32)ccc1Br,?,/,/,23µM*,/
O=C(Nc1nc(-c2ccccn2)cs1)C1CC(=O)N(c2ccc3c(c2)OCCO3)C1 (stereo unspecified),26µM*,-17%,-11%,16µM*,23
CC1=CN2C(=N)/C(=C/c3ccco3)C(=O)N=C2S1,-11%,-3%,-4%,-16%,-4
O=C(Nc1cnn(Cc2ccc(F)cc2)c1)c1cnccn1,-1%,9%,15%,16%,21
CC1COc2ccccc2N1S(=O)(=O)c1ccc(Cl)cc1 (stereo unspecified),-5%,-13%,-25%,23µM*,21
Cc1cc2nc(N3CCN(C(=O)c4cccs4)CC3)sc2cc1C,-22%,18%,9%,?,10
O=C(CSc1nnc(CNC(=O)c2c(F)cccc2F)o1)NCc1ccccc1Cl,-3%,-5%,-4%,-9%,-5
COc1ccc(NC(=O)COc2ccc(C)nc2[N+](=O)[O-])cc1S(N)(=O)=O,9.2µM*,-4%,1%,?,-15
CC(=O)Nc1ccc(Nc2nc(C)nc3c2oc2ccccc23)cc1,?,?,-29%,?,19
CCOC(=O)c1c(N2C(=O)Nc3cc(Cl)c(Cl)cc3N2O)sc2c1CCCCC2,-19%,?,?,-29%,-6
O=C(NCCSCc1ccco1)Nc1ccc(Cl)cc1,?,0%,-5%,12µM*,-5
Cc1cc(C)c(C(=O)C(C)OC(=O)c2ccc(Cl)nc2)cc1C (stereo unspecified),?,5%,3%,?,16
